This note sets out measurements from PubChem BioAssay (EPA / NIEHS).

Values joined by “and” are separate entries in the source; they are usually repeats but may differ in a detail not shown here. Identical values can stand only once. The source holds several records for some structures; these can differ, active in one and inactive in another. Active and inactive are the calls of the source. How the source made its calls: active means hit-call score of the fitted dose curve at least 0.9, where 1 is the maximum; inactive means score below 0.9.

This assay in a line: ATG_GRE_CIS: Attagene CIS-FACTORIAL HepG2 Assay for human Glucocorticoid Response Elements (GRE) (AID 2282947). As to conditions: HepG2 GRE cis-reporter, Attagene multiplex mRNA; AC50: actives raise or lower the signal unless noted; outcome: actives raise or lower the signal unless noted. Here is the method:
ATG_CIS is a cell-based, multiplexed-readout assay that uses HepG2, a human liver cell line, with measurements taken at 24 hours after chemical dosing in a 24-well plate.ATG_GRE_CIS is one of 52 assay component(s) measured or calculated from the ATG_CIS assay. It is designed to make measurements of mRNA induction, a form of inducible reporter, as detected with fluorescence intensity signals by Reverse transcription polymerase chain reaction (RT-PCR) and Capillary electrophoresis technology.Data from the assay component ATG_GRE_CIS was analyzed into 1 assay endpoint. This assay endpoint, ATG_GRE_CIS, was analyzed with bidirectional fitting relative to DMSO as the negative control and baseline of activity. Using a type of inducible reporter, measures of mRNA for gain or loss-of-signal activity can be used to understand the reporter gene at the transcription factor-level as they relate to the gene NR3C1. Furthermore, this assay endpoint can be referred to as a primary readout, because this assay has produced multiple assay endpoints where this one serves a reporter gene function. To generalize the intended target to other relatable targets, this assay endpoint is annotated to the nuclear receptor intended target family, where the subfamily is steroidal.
Human liver HepG2 cells are transiently transfected with multiple reporter transcription units (MRTUs) in 6-well plates using FuGene 6 reagent (Roche; 3 ml FuGene/1 mg DNA). The MRTU constructs are regulated by a cis-regulating element (promoter). […] A major difference between the CIS and TRANS system is that in CIS activities of endogenous TFs are measured, whereas the TRANS assay evaluates changes in activities of exogenous, chimeric NR-Gal4 proteins. […] At the end of 24 hour incubation, total RNA was isolated using TriZol reagent (Invitrogen). The isolated RNA is then reverse-transcribed using oligo(dT) primer and Mo-MLV reverse transcriptase (Invitrogen) with DNAse I (Ambion) treatment for 30 min. The one-tenth of the produced cDNA was amplified by PCR using Taq DNA polymerase (Invitrogen) and two reporter sequence-specific primers. The PCR products were fluorescently labeled by primer extension with 6-arboxyfluorescein (6-FAM) 5'-labeled reporter sequence-specific primer (2 min at 95 C, 20 s at 68 C and 10 min at 72 C) and these products were digested with 5U of HpaI (New England Biolabs) for 2h at 37 C. The fragments were purified using Qiaquick PCR columns (Qiagen), analyzed on an ABI 3130xL genetic analyzer (Applied Biosystems) with peak positions identified by using a set of X-rhodamine (ROX)-labeled MapMarker1000 molecular weight standards (BioVentures). The raw capillary electrophoresis data was processed using Attagraph software (Attagene).
As to `NNC(=O)CCCCC(=O)NN`, the result was inactive.

With `c1cc[nH]c1`, the compound was classed as inactive.

Consider `O=C1C=CC(=O)N1c1cccc(N2C(=O)C=CC2=O)c1`, for which the outcome was inactive.

In the case of `CCCCCCCCCCCCCCCCCC[N+](C)(C)Cc1ccccc1`, the concentration at half-maximal activity (AC50) (usually the concentration at which the activity in the assay is half-maximal) was 79.2 µM (active).

Consider `C=CCOCC(CO)(CO)CO`, for which the outcome was inactive.

With `O=S(=O)(O)c1ccc2cc(O)ccc2c1`, the outcome was inactive.

As for `COc1ccccc1NC(=O)c1cc2ccccc2cc1O`, the AC50 is 100 µM (active).

Consider `O=C(O)C(=O)O`, for which the compound was classed as inactive.

For `NC(=NCCCCCCN=C(N)/N=C(\N)Nc1ccc(Cl)cc1)/N=C(\N)Nc1ccc(Cl)cc1`, the AC50 is 23.2 µM (active) and 25.6 µM (active); the call was inactive.

On to `CCOC=O`, for which the compound was called inactive.

Take `NC(C(F)(F)F)C(F)(F)F`: the outcome was inactive.

Take `O=C(c1ccccc1)c1ccccc1`: the result was inactive.

Turning to `CC(C)CCOCCC(C)C`, the compound was classed as inactive.

As for `Nc1cc(Cl)c(-c2cc(Cl)c(N)cc2Cl)cc1Cl`, the compound was classed as inactive.

For the compound `C=CC(C)(CCC=C(C)C)OC(C)=O` (stereo not given), the compound was called inactive.

Turning to `O=C(CCCN1CCC(O)(c2ccc(Cl)cc2)CC1)c1ccc(F)cc1`, the AC50 is 52 µM (active).

Consider `CC1COCc2cc3c(cc21)C(C)(C)C(C)C3(C)C` (stereo not given), for which the outcome was inactive.

Regarding `Brc1ccc(Oc2ccc(Br)cc2Br)cc1`, the compound was called inactive.

For the compound `FC1(F)C=CC(F)(F)C1(F)F`, the result was inactive.

On to `CCO[Si](CCC1CCC2OC2C1)(OCC)OCC` (stereo not given), for which the compound was classed as inactive.

Regarding `CCCCc1oc2ccccc2c1C(=O)c1cc(I)c(OCCN(CC)CC)c(I)c1`, the AC50 is 141 µM (active).

Take `Cc1cncc(C)c1`: the compound was classed as inactive.

For `OCC(F)(F)C(F)(F)C(F)(F)C(F)(F)C(F)(F)C(F)(F)C(F)(F)C(F)(F)C(F)(F)C(F)(F)C(F)(F)F`, the outcome was inactive.

For the compound `Cc1ccc(N=Nc2c(O)ccc3ccccc23)c(C)c1`, the call was inactive.

Turning to `O=C(c1cc(O)c(O)c(O)c1)c1ccc(O)c(O)c1O`, the compound was classed as inactive.

For `O=C(F)C(F)(F)C(F)(F)C(F)(F)C(F)F`, the outcome was inactive.

With `NNc1nc(-c2ccc([N+](=O)[O-])cc2)cs1`, the compound was classed as inactive.

Regarding `COC(=O)C(F)(F)C(F)(F)C(F)(F)C(F)(F)C(F)(F)F`, the result was inactive.

`Cc1cccc2c1ccc1ccccc12`: the compound was called inactive.

In the case of `COC1=CC(=O)C[C@@H](C)[C@]12Oc1c(Cl)c(OC)cc(OC)c1C2=O`, the outcome was inactive.

Regarding `Oc1c(Cl)ccc(Cl)c1Cl`, the compound was classed as inactive.

Regarding `CCCCCc1ccc(O)cc1`, the compound was classed as inactive.

Regarding `CCCCCCCCC1CCC(=O)O1` (stereo not given), the result was inactive.

For `O=C1c2ccccc2C(=O)c2c(O)c(O)cc(O)c21`, the compound was classed as inactive.

With `CC1CNCC(C)O1` (stereo not given), the outcome was inactive.

Turning to `CC1CCC(CO)CC1` (stereo not given), the outcome was inactive.

`O=C1OC(=O)c2cc(-c3ccc4c(c3)C(=O)OC4=O)ccc21`: the outcome was inactive.

`c1cnc2c(c1)ccc1cccnc12`: the compound was called inactive.

Regarding `C=C(c1ccc(C(=O)O)cc1)c1cc2c(cc1C)C(C)(C)CCC2(C)C`, the compound was classed as inactive.
